Compounds with a hit are over-represented: about 4% of the library has one in this group of screens.
RAD52 anneal inh = blocks human RAD52 DNA annealing; recombinant RAD52 DNA annealing, FRET fluorescence; inhibition, % at 18.7 µM; P43351; actives 0.46% (n = 360,000);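 active = every replicate showing at least 50% inhibition; inconclusive = mean inhibition at least 50% but not in every replicate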
ERAP1 inh = ERAP1 (human) enzyme inhibition. actives 0.15% (n = 340,000). recombinant ERAP1, Leu-AMC fluorescence, 60 min. inhibition, % at 10.7 µM. Q9NZ08;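 active = mean replicate inhibition of at least 30%, or all replicates individually reaching that 30% level; inactive = mean below 30% and not every replicate reaching it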;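 also: 0% = neutral control wells and 100% = L-leucinethiol positive control wells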
FGF22 binding = FGF22 (human) thermal shift binding. Q9HCT0. recombinant FGF22 thermal shift, SYPRO orange fluorescence; percent of sucrose octasulfate shift, DMSO zero. activity (Tm shift, normalised), % at 9.99 µM. actives 1.5% (n = 340,000). AID 651658;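 active = mean Tm shift, scaled 0 neutral to 100 positive control, at about 1.3% or above, every replicate too, limit read from the data; inconclusive = no clear call, values can overlap the other calls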
DENV2 CPE = protects cells from dengue virus 2 cytopathic effect; DENV2-infected cells, cytopathic effect rescue, plate reader; CPE inhibition, % at 9.99 µM; actives 1.7% (n = 350,000); AID 651640; in the data active = CPE inhibition above about 20%, passing the limit was not always enough; inconclusive = no clear call, values can overlap the other calls; tested in BHK-21 cells;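 also: 0% = median of neutral control wells and 100% = median of positive control wells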
AF4-AF9 inh = MLL-AF4/AF9 protein interaction inhibition. P42568. AlphaScreen, biotin-AF4 peptide binding to FLAG-AF9. inhibition, % at 10 µM. actives 0.47% (n = 350,000). AID 651704;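 active = every replicate reaching a set inhibition limit, whatever the replicate mean, cut at about 25% in these data; inconclusive = mean inhibition reaches that limit but some replicates miss it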;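 also: 0% = plate neutral control median and 100% = total signal loss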
Target sequence (P42568 whole entry, looked up): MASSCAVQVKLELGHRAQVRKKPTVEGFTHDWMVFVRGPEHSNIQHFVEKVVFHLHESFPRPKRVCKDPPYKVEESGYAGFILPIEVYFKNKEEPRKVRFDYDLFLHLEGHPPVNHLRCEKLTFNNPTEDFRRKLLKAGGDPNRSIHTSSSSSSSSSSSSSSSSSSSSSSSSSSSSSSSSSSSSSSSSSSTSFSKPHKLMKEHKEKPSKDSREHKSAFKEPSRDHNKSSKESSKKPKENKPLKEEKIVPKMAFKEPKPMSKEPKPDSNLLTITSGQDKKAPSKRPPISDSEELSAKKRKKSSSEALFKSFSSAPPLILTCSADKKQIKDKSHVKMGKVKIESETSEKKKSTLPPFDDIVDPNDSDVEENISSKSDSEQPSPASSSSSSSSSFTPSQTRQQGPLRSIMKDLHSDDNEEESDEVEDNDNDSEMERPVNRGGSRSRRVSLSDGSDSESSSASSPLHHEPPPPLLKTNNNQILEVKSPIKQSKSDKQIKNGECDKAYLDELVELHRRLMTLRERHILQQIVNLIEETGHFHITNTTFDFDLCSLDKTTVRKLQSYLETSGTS
Numbers without * were called inactive.

CC[C@@]1(C(=O)OC)N[C@H](CN(C)C(=O)c2ccccc2)[C@@H]2C(=O)N(C)C(=O)[C@@H]21 was read as RAD52 anneal inh 5.4, ERAP1 inh -0.6, FGF22 binding 43.0*, DENV2 CPE -0.6 and AF4-AF9 inh 0.2.
For C[C@H]1CCCCO[C@H](CN(C)S(=O)(=O)c2cccs2)[C@@H](C)CN([C@@H](C)CO)C(=O)c2cc(NS(=O)(=O)c3ccc(Cl)cc3)ccc2O1 the results were RAD52 anneal inh -27.4, ERAP1 inh -1.1, FGF22 binding -0.7, DENV2 CPE -11.9 and AF4-AF9 inh -0.7.
Cc1c(CCC(=O)NCCCN2CCCC2=O)c(=O)oc2cc(O)ccc12 was read as RAD52 anneal inh -9.2, ERAP1 inh -4.6, FGF22 binding -0.1, DENV2 CPE 66.6* and AF4-AF9 inh -2.0.
For O=C(CSc1nc2ccccc2[nH]1)Nc1cccc(S(=O)(=O)N2CCOCC2)c1 the results were RAD52 anneal inh -15.2, ERAP1 inh 1.8, FGF22 binding 1.8*, DENV2 CPE 2.2 and AF4-AF9 inh -13.8.
`O=C(C[C@H]1C[C@H]2c3cc(NC(=O)NC4CCCC4)ccc3O[C@H]2[C@H](CO)O1)NCc1ccc(Cl)cc1` gave RAD52 anneal inh 1.2, ERAP1 inh -0.6, FGF22 binding -0.1, DENV2 CPE -3.4 and AF4-AF9 inh -1.2.
For C[C@H](CO)N1C[C@H](C)[C@@H](CN(C)C(=O)Nc2ccc(F)cc2)OCCCC[C@H](C)Oc2ccc(NC(=O)Nc3ccc(F)cc3)cc2C1=O the results were RAD52 anneal inh -10.5, ERAP1 inh 3.5, FGF22 binding 0.0, DENV2 CPE -15.5 and AF4-AF9 inh -1.6.
Screening COc1ccc(CCNC(=O)c2cc(-c3ccco3)nc3ccccc23)cc1 returned RAD52 anneal inh 2.2, ERAP1 inh 4.4, FGF22 binding 0.1, DENV2 CPE 4.4 and AF4-AF9 inh -2.2.
Screening O=C(c1cccc(Oc2ccccc2)c1)N1CCOCC1 returned RAD52 anneal inh -10.8, ERAP1 inh -1.0, FGF22 binding 0.3, DENV2 CPE -3.4 and AF4-AF9 inh -1.6.
Screening COc1ccc2c3c([nH]c2c1)[C@@H](CO)N(C(=O)c1cccc(F)c1)CC31CN(C(=O)c2cccc(F)c2)C1 returned RAD52 anneal inh 2.0, ERAP1 inh 1.2, FGF22 binding -0.4, DENV2 CPE 19.4 and AF4-AF9 inh 3.5.
Screening C[C@H](NC(=O)C[C@H]1C[C@H]2c3cc(NS(C)(=O)=O)ccc3O[C@H]2[C@H](CO)O1)c1ccccc1 returned RAD52 anneal inh 9.8, ERAP1 inh -1.6, FGF22 binding -0.2, DENV2 CPE -1.5 and AF4-AF9 inh -0.8.
For C[C@H](CO)N1C[C@H](C)[C@H](CN(C)C(=O)c2cccc(F)c2)Oc2ncc(-c3cccnc3)cc2C1=O the results were RAD52 anneal inh 4.4, ERAP1 inh 0.5, FGF22 binding -0.2, DENV2 CPE 10.2 and AF4-AF9 inh -3.4.
For CN(C)CC#Cc1ccc([C@@H]2[C@H](CO)N3CCCCN(CC4CC4)C[C@@H]23)cc1 the results were RAD52 anneal inh 58.5*, ERAP1 inh 3.2, FGF22 binding 0.7, DENV2 CPE -2.6 and AF4-AF9 inh 27.4*.
`O=C(N[C@H]1C=C[C@H](CC(=O)N2CCCCC2)O[C@@H]1CO)c1cccc(F)c1` gave RAD52 anneal inh 9.3, ERAP1 inh 2.7, FGF22 binding 1.1, DENV2 CPE 16.2 and AF4-AF9 inh -38.3.
COc1ccc(NC(=O)N(C)C[C@@H]2OCCCC[C@@H](C)Oc3ccc(NS(=O)(=O)c4ccc(OC)cc4)cc3C(=O)N([C@@H](C)CO)C[C@@H]2C)cc1 was read as RAD52 anneal inh -4.0, ERAP1 inh 20.4, FGF22 binding -1.3, DENV2 CPE 1.4 and AF4-AF9 inh -4.5.
Screening O=C(Nc1ccccc1F)N1CCCCN2[C@H](CO)[C@H](c3ccc(-c4cccnc4)cc3)[C@H]2C1 returned RAD52 anneal inh -8.1, ERAP1 inh 0.0, FGF22 binding -0.2, DENV2 CPE 26.9* and AF4-AF9 inh 3.3.
For Cc1ccccc1-c1cc(C(=O)NCc2cccc(C(F)(F)F)c2)nn1CC1CC(c2cccc([N+](=O)[O-])c2)=NO1 (stereo not given) the results were RAD52 anneal inh -17.9, ERAP1 inh -0.2, FGF22 binding 0.0, DENV2 CPE 49.0* and AF4-AF9 inh -13.2.
`C/C=C/c1ccc2c(c1)O[C@@H](CN(C)C(=O)CN(C)C)[C@H](C)CN([C@H](C)CO)S2(=O)=O` gave RAD52 anneal inh -4.7, ERAP1 inh 0.3, FGF22 binding 0.1, DENV2 CPE 7.8 and AF4-AF9 inh -2.2.
C[C@H]1CN([C@@H](C)CO)S(=O)(=O)c2ccc(-c3ccccc3F)cc2O[C@H]1CN(C)Cc1ccncc1 was read as RAD52 anneal inh 20.0, ERAP1 inh -2.5, FGF22 binding -0.3, DENV2 CPE 21.1* and AF4-AF9 inh 7.2.
For C[C@H]1CN([C@@H](C)CO)S(=O)(=O)c2ccc(C#CC3CC3)cc2O[C@@H]1CN(C)Cc1ccncc1 the results were RAD52 anneal inh 8.5, ERAP1 inh -0.5, FGF22 binding -0.7, DENV2 CPE 41.7* and AF4-AF9 inh 7.3.
`CCC(=O)N(C)C[C@H]1Oc2cc(-c3cccc(F)c3)ccc2S(=O)(=O)N([C@H](C)CO)C[C@@H]1C` gave RAD52 anneal inh 20.4, ERAP1 inh 0.9, FGF22 binding 0.0, DENV2 CPE 3.9 and AF4-AF9 inh 3.8.
Screening O=S(=O)(c1cnc(Cl)c(Cl)c1)N1CCc2ccccc21 returned RAD52 anneal inh -11.8, ERAP1 inh 4.8, FGF22 binding -0.2, DENV2 CPE 56.6* and AF4-AF9 inh -3.4.
`COc1ccc2c3c([nH]c2c1)[C@H](CO)N(Cc1ccncc1)CC31CCN(Cc2ccc(-c3ccccn3)cc2)CC1` gave RAD52 anneal inh -47.6, ERAP1 inh -1.2, FGF22 binding 0.0, DENV2 CPE 0.7 and AF4-AF9 inh 6.6.
`COc1cc(CC(=O)OCn2nnc3ccccc3c2=O)cc(OC)c1OC` gave RAD52 anneal inh -10.0, ERAP1 inh 2.9, FGF22 binding 43.9*, DENV2 CPE -1.5 and AF4-AF9 inh -8.9.
`CC(C)CC#Cc1ccc2c(c1)O[C@@H](CN(C)C(=O)c1ccccc1F)[C@H](C)CN([C@@H](C)CO)S2(=O)=O` gave RAD52 anneal inh -2.8, ERAP1 inh 0.5, FGF22 binding -0.6, DENV2 CPE 39.4* and AF4-AF9 inh 0.7.
Screening Cn1cnc(C(=O)N2CCN(c3ccccc3)CC2)c1C(=O)N1CCN(c2ccccc2)CC1 returned RAD52 anneal inh -12.6, ERAP1 inh 21.2, FGF22 binding -0.2, DENV2 CPE -5.3 and AF4-AF9 inh -40.3.
Screening COC(=O)N1CCCCC1c1cc(C(=O)Nc2ccccc2Cl)no1 (stereo not given) returned RAD52 anneal inh -4.7, ERAP1 inh -0.4, FGF22 binding 0.5, DENV2 CPE 27.8* and AF4-AF9 inh 0.6.
For Nc1cc(C(=O)OCC(=O)NCc2ccc(F)cc2)ccc1Cl the results were RAD52 anneal inh -31.9, ERAP1 inh -0.8, FGF22 binding 44.0*, DENV2 CPE 4.4 and AF4-AF9 inh -2.1.
For CC(C)N=C(N)N=C(N)Nc1ccc(Cl)cc1 the results were RAD52 anneal inh -9.8, ERAP1 inh 1.6, FGF22 binding -0.1, DENV2 CPE 6.7 and AF4-AF9 inh -5.5.

Screening data: PubChem, Broad Institute
